Screening data deposited in PubChem by National Center for Advancing Translational Sciences (NCATS).
HTT cytoprotect: qHTS Multiplex Assay to Identify Dual Action Probes in a Cell Model of Huntington: Cytoprotection (ATP). AID 1471, 2008. Potency, µM (highest dose often 56.4 µM), hits mostly activators. 230,000 tested, 0.14% active. PC12 HTT-Q103 induced, cytoprotection, ATP luminescence, 40 h; active = well fitted curve in the direction sought with a large enough effect; inconclusive = small, poorly fitted or top-dose-only effect, or another doubt; inactive = no such curve, though single readings can be large; an effect the other way counts as inactive or inconclusive; also: nearly all actives have a fitted effect of over 45% in size
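Rat PC12, Q103 Htt exon1-GFP fusion, ecdysone promoter; tebufenozide inducer 100 nM final; compound titration; qHTS, 1500 cells/well; ATPlite luminescent read.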
ALDH1A1 block: qHTS Assay for Inhibitors of Aldehyde Dehydrogenase 1 (ALDH1A1) | Potency, µM (highest dose often 75.3 µM), most hits filed as inhibitors | 220,000 tested, 7.3% active | Purified ALDH1A1, NADH fluorescence, propionaldehyde substrate | Aldehyde dehydrogenase 1A1 (Homo sapiens), P00352
PNC assembly inh: High Content Assay for Compounds that inhibit the Assembly of the Perinucleolar Compartment. PC3M PTB-GFP, PNC prevalence imaging, 16 h; stronger effect = lower value. activity change (PNC), negative = inhibition, % at 10 µM. 140,000 tested, 3.1% active. AID 2417, 2010;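 active = readout at or below -70, meaning at least 70% loss of cells showing the perinucleolar compartment, a nuclear body marking cancer cells; inconclusive = readout between -30 and a set limit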
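Read-out is percentage of cells bearing a perinucleolar compartment, from automated 20x imaging of fixed, Hoechst-stained PC3M PTB-GFP cells. Cells were seeded 4 h, then exposed 16 h to compound (23 nl of library stock) in duplicate plates.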
GoLoco inh red: qHTS Assay for Inhibitors of RGS12 GoLoco Motif Activity (Red Fluorophore); Guanine nucleotide-binding protein G(i) subunit alpha-1 (Homo sapiens), P63096; Gai1:RGS12 GoLoco peptide FP, rhodamine, 10 min; Potency, µM (series often up to 61.6 µM), hits mostly inhibitors; 230,000 tested, 0.44% active; AID 880, 2007; active = well fitted inhibition curve with a large enough effect, not every such curve was filed as active; inactive = no such curve, though single readings can be large or run the other way; also: nearly all actives have a fitted effect of over 30% in size
Target sequence (P63096 whole entry, looked up): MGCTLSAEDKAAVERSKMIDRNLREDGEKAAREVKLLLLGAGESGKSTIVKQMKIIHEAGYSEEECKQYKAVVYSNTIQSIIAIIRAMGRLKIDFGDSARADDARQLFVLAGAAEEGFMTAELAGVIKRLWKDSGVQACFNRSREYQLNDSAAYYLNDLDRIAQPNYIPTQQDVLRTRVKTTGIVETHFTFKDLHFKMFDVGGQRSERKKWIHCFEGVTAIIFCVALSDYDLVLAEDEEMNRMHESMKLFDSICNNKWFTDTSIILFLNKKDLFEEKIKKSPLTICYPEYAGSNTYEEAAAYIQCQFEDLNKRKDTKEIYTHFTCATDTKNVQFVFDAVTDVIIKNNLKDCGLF
HTT aggregate: qHTS Multiplex Assay to Identify Dual Action Probes in a Cell Model of Huntington: Aggregate Formation (GFP). 220,000 tested, 1.1% active. PC12 HttQ103-GFP aggregates, Acumen cytometry, 40 h. AID 1688, 2009. Potency, µM (doses to about 46.1 µM), most hits filed as inhibitors; active = well fitted curve in the direction sought with a large enough effect; inconclusive = small, poorly fitted or top-dose-only effect, or another doubt; inactive = no such curve, though single readings can be large; an effect the other way counts as inactive or inconclusive; also: nearly all actives have a fitted effect of over 60% in size
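Huntingtin Q103 exon 1–GFP aggregates in induced PC12 cells (100 nM tebufenozide) were quantified by cytometry from lysates, with compounds dosed in titration.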
HPGD block: qHTS Assay for Inhibitors of HPGD (15-Hydroxyprostaglandin Dehydrogenase). purified HPGD, NADH fluorescence kinetic, PGE2 substrate. Potency, µM, actives largely listed as inhibitors. 150,000 tested, 4.3% active. AID 894, 2007
Target sequence (P15428 whole entry, looked up): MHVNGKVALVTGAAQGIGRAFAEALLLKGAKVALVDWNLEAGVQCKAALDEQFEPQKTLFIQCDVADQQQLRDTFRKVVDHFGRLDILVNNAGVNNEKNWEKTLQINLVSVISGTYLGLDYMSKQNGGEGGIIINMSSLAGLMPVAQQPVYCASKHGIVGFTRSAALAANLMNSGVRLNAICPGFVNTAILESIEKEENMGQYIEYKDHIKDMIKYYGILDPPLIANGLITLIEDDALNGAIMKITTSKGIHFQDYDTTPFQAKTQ
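NADH formation kinetics: reaction with 30 uM PGE2 and 1 mM NAD+ (final), 20 nM enzyme, Tris-HCl pH 8 with Tween 20, after 15 min compound preincubation at room temperature. Fluorescence change, last versus first of five reads.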
Of the large screens only hits and unclear results are named; the others gave an inactive call. Shown are actives, neighbours in structure and some others; about 11% of the full set was active somewhere. Unless noted, calls follow the shape of the dose curve; as a rule, active = well fitted inhibition curve with a large enough effect (not every such curve was filed as active); inconclusive = small, poorly fitted or top-dose-only effect, or another doubt; inactive = no such curve, though single readings can be large or run the other way.

CCCCCn1c(CN2CCN(C(=O)OCC)CC2)nc2c1c(=O)[nH]c(=O)n2C	ALDH1A1 block 11µM, PNC assembly inh inconclusive
C#CCOCCOCCOCCNc1nc(N2CCN(C(=O)[C@H](CCC(=O)O)n3cc(C(N)CC(C)C)nn3)CC2)nc(N2CCN(C(=O)[C@H](Cc3ccc(O)cc3)n3cc(C(N)CC(C)C)nn3)CC2)n1 (stereo not given in full)	ALDH1A1 block inconclusive (no result: PNC assembly inh, HPGD block)
O=C(CCNS(=O)(=O)c1cccc2nonc12)NC1CCCc2ccccc21 (stereo not given)	ALDH1A1 block 14.1µM, PNC assembly inh inconclusive
Cc1c(C(=O)N2CC(C)OC(C)C2)sc2nc(-c3ccc(F)cc3)cn12 (stereo not given)	HPGD block 35µM
COc1ccc(NC(=O)Cn2cnc3c(cnn3C(C)(C)C)c2=O)cc1OC	none (no result: PNC assembly inh, HPGD block)
CCN(CC)S(=O)(=O)c1cccc(NC(=O)COC(=O)C2CC3C=CC2C3)c1 (stereo not given)	ALDH1A1 block inconclusive (no result: PNC assembly inh, HPGD block)
Cc1ccc(/C=C/C(=O)Nc2ccc(Oc3ccccc3)cc2)o1	ALDH1A1 block 24µM, HPGD block 25µM
S=C(c1ccc2c(c1)OCO2)N1CCCCCC1	HPGD block inconclusive
O=C(CSc1ccc(Cl)cc1)NC1CCCC1	HPGD block 10µM
COc1cc2ccc([C@H](C)NCC#N)cc2cc1OC	none (no result: PNC assembly inh, HTT aggregate)
O=C(CSc1ncn(-c2ccccc2)n1)NCc1ccccc1	none
Cn1c(=O)cc(SCC(=O)NCCC2=CCCCC2)c2ccccc21	ALDH1A1 block inconclusive, HPGD block 7.1µM
CCNC(=S)Nc1cc(-c2ccc(Cl)cc2)[nH]n1	ALDH1A1 block 1.3µM (no result: PNC assembly inh, HPGD block)
Oc1ccc(N=Cc2ccc(O)c(O)c2)cc1	ALDH1A1 block 13µM, GoLoco inh red 16µM, HPGD block 28µM
COc1ccc(-n2nnnc2Sc2ccc(S(=O)(=O)N3CCOCC3)cn2)cc1	ALDH1A1 block 2.8µM, HPGD block 7.1µM
COc1ccc(NC(=O)/C(C#N)=C\c2ccc(N3CCOCC3)o2)cc1	ALDH1A1 block inconclusive (no result: PNC assembly inh, HPGD block)
Cc1cnc(NC(=O)c2ccc3c(c2)C(=O)N(Cc2ccco2)C3=O)s1	ALDH1A1 block inconclusive
CSc1ncccc1C(=O)Nc1ccc(S(=O)(=O)NC2=NCCCCC2)cc1	ALDH1A1 block 8.9µM (no result: PNC assembly inh, HPGD block)
CCOC(=O)C1(CC2CCCCO2)CCN(C(=O)Nc2ccccc2)CC1 (stereo not given)	none (no result: PNC assembly inh, HPGD block)
Cc1ccc(NS(=O)(=O)c2ccc(OCC(=O)Nc3cccc([N+](=O)[O-])c3)c(C)c2)cc1	none
COc1ccc(OC)c2sc(NC(=O)CCSc3ccccc3)nc12	PNC assembly inh -87.8, HPGD block inconclusive
CCOC(=O)NC(=O)CSc1nc(C)cc(C(F)(F)F)c1C#N	HTT aggregate 10µM
CC(=O)Nc1ccccc1-c1nnc(SCc2ccccc2Cl)[nH]c1=O	HPGD block 16µM
c1ccc(OCCN2C3=NCCN3c3ccccc32)cc1	PNC assembly inh -90 (no result: GoLoco inh red, HPGD block)
CCCNC(=O)Cn1c(=O)/c(=C\c2ccc(-c3ccc([N+](=O)[O-])cc3)o2)s/c1=C\C(=O)C(C)(C)C	PNC assembly inh inconclusive, HTT aggregate 14µM
Cc1ccc(S(=O)(=O)N2CCN(CC(=O)N/N=C\c3ccc(Cl)c([N+](=O)[O-])c3)CC2)cc1	ALDH1A1 block 8.9µM
CC(C)c1[nH]nc2c1C(c1ccc(OC(=O)c3ccco3)cc1)C(C#N)=C(N)O2 (stereo not given)	ALDH1A1 block 25.1µM
CC1CCN(S(=O)(=O)N2CCC(C(=O)NCc3cccnc3)CC2)CC1	none (no result: ALDH1A1 block, PNC assembly inh, HPGD block)
COc1ccc(-n2c(C)cc(C(=O)CN3C(=O)NC4(CCCc5sccc54)C3=O)c2C)cc1 (stereo not given)	HTT cytoprotect inconclusive, HTT aggregate inconclusive
Cc1c(N2C(=O)C(=O)/C(=C(/O)c3ccc(Cl)cc3)C2c2ccccc2)c(=O)n(-c2ccccc2)n1C (stereo not given)	none
COc1ccc(CNC(=O)C(c2ccco2)N(C(=O)Cc2cccs2)c2cccnc2)cc1 (stereo not given)	none (no result: PNC assembly inh, HPGD block)
O=C(CCC(=O)Nc1ccccc1)NNC(=O)c1ccco1	PNC assembly inh inconclusive
Cc1c(C#N)c(N=CN(C)C)c(C(=O)c2ccc(Br)cc2)n1-c1ccccc1	ALDH1A1 block 22.4µM, PNC assembly inh inconclusive
CN1c2ccccc2C(C)(C)C12C=Nc1c(ccc3ccccc13)O2 (stereo not given)	none
COc1ccc(/C=C(\NC(=O)c2ccccc2)C(=O)NC2CCS(=O)(=O)C2)cc1 (stereo not given)	none (no result: ALDH1A1 block, PNC assembly inh, HPGD block)
COc1ccc(O[C@H]2C=C[C@@H](c3ccccc3)O[C@H]2COC(=O)N2CCCCC2)cc1	ALDH1A1 block inconclusive (no result: PNC assembly inh, GoLoco inh red, HTT aggregate, HPGD block)
C[C@H](N)c1nnc(SCC(=O)c2ccc(Cl)cc2)o1	ALDH1A1 block 20µM
O=C(c1cnccn1)N1CCC2(CC1)CCN(c1ccncc1)CC2	none (no result: PNC assembly inh, HTT aggregate)
Cc1ccc(S(=O)(=O)CCSc2nc(C)cc(C(F)(F)F)c2C#N)cc1	ALDH1A1 block 0.355µM, PNC assembly inh -118.9, HTT aggregate inconclusive
OC[C@@H]1O[C@@H](n2cnc3c(NCCc4ccccc4)ncnc32)[C@@H](O)[C@H]1O	none (no result: ALDH1A1 block, PNC assembly inh, GoLoco inh red, HTT aggregate, HPGD block)
C[C@@H]1C(=O)O[C@H]2[C@@H](O)[C@@]34[C@H]5CC(C(C)(C)C)[C@]36[C@@H](OC(=O)[C@@H]6O)O[C@@]4(C(=O)O5)[C@@]12O (stereo not given in full)	none (no result: PNC assembly inh, HTT aggregate)
Cc1ccc(C#CC2C=CC(Oc3ccc4c(c3)OCO4)C(CO)O2)c(C)c1 (stereo not given)	none (no result: PNC assembly inh, GoLoco inh red, HTT aggregate, HPGD block)
COc1cc(OC)cc(C(=O)Nc2ccc(S(=O)(=O)Nc3cc(C)nc(C)n3)cc2)c1	ALDH1A1 block 5µM
O=C(C1=C(O)C(=O)N(CCc2ccccc2)C1c1ccncc1)c1cc2ccccc2o1 (stereo not given)	ALDH1A1 block 19µM (no result: PNC assembly inh, HPGD block)
Cn1c(=O)c2c(nc(CN3CCCCC3)n2CCCc2ccccc2)n(C)c1=O	none (no result: ALDH1A1 block, PNC assembly inh, GoLoco inh red, HTT aggregate, HPGD block)
O=C(O)c1ccc(N2CCCCC2)cc1	none
CC(=O)Nc1ccc(C(=O)Nc2ccc(S(=O)(=O)NCC3CCCO3)cc2)cc1 (stereo not given)	none
O=C(CC1(O)C(=O)N(CCc2ccccc2)c2ccccc21)c1ccccn1 (stereo not given)	ALDH1A1 block inconclusive (no result: PNC assembly inh, HPGD block)
COc1ccc(C2=NN(C(=S)Nc3ccccc3)C(c3ccccc3)C2)cc1 (stereo not given)	ALDH1A1 block 13µM (no result: HTT cytoprotect)
S=C(NCc1ccncc1)Nc1cccc(Cl)c1	PNC assembly inh inconclusive
Cc1ccc(S(=O)(=O)NC(=O)Nc2ncn[nH]2)cc1	none (no result: PNC assembly inh, HTT aggregate)
COc1ccc(OC)c(C2C=C(C34CC5CC(CC(C5)C3)C4)NC(=S)N2)c1 (stereo not given)	ALDH1A1 block 2.5µM, PNC assembly inh inconclusive, HTT aggregate inconclusive
COc1ccc(C(=O)Nc2ccc(S(=O)(=O)Nc3cc(C)nc(C)n3)cc2)cc1OC	ALDH1A1 block 10µM (no result: PNC assembly inh, HPGD block)
CN1CCN(S(=O)(=O)c2cccc(C(=O)N(c3ccccn3)C3CCCCC3)c2)CC1	none
Oc1ccc(/C=N/NC(=S)NC2CC3CCC2C3)cc1 (stereo not given)	ALDH1A1 block 7.1µM (no result: PNC assembly inh, HPGD block)
